Structures are written as SMILES. Active and inactive are the calls of the source.

A short description of assay [1]: optical density shifts of acrAB sulA E. coli – strain DRC41, OD650, 48 h, E. coli filamentation inducer project, primary screen (AID 1152).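 Also: E. coli MC1000 strain DRC41 lacking acrAB efflux pump and sulA.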 Particulars: higher = more signal, called active from +8 up or from −8 down.
Assay [2] is described as follows: probe aLefty1 binding on compound microarray – biochemical, small-molecule microarray, 635/667 nm fluorescence, primary screen (AID 1153).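 Also: score merges spot fluorescence with signal-to-noise ratio from the scanned slide images.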 The following applies: higher = more signal.
Assay [3] in a line: plasmodial surface anion channel blockers, osmotic lysis – cell-based, P. falciparum Indochina, OD700, 1 h, primary screen (AID 1154). The following applies: P. falciparum Indochina infected RBC osmotic lysis, higher = more signal, called active from +8 up or from −8 down.
Assay [4] in a line: plasmodial surface anion channel blockers, osmotic lysis – cell-based, P. falciparum Indochina, OD700, 2 h, primary screen (AID 1155).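 Also: lysis reports solute entry through the parasite surface anion channel PSAC.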 Particulars: P. falciparum Indochina infected erythrocytes, higher = more signal, called active from +8 up or from −8 down.
The nature of assay [5]: changes in parasitized red cell lysis, either direction – P. falciparum Indochina, OD700, 3 h, PSAC antagonist project, primary screen (AID 1156). The following applies: P. falciparum-infected erythrocytes, osmotic lysis, higher = more signal, called active from +8 up or from −8 down.
The nature of assay [6]: plasmodial surface anion channel blockers, osmotic lysis – cell-based, P. falciparum Indochina, OD700, 18 h, primary screen (AID 1157). Particulars: P. falciparum Indochina infected erythrocytes, osmotic lysis OD700, 18 h; higher = more signal, called active from +8 up or from −8 down.
Assay [7] can be described thus: S6 kinase pathway phospho-S6 level changes – cell-based, A549, cytoblot, luminescence, serum-stimulated, primary screen (AID 1158).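 Also: serum-stimulated A549 lung adenocarcinoma cells; signal is phosphorylated S6 detected by cytoblot immunostaining with HRP secondary.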 The following applies: 5 h, higher = more signal.
Assay [8] deals with NADPH oxidase 2 (Homo sapiens) (UniProt P04839). Kind of assay: compounds shifting NOX2 Amplex Red fluorescence – cell-based, HEK293-NOX2, PMA-stimulated, NOX inhibitor project, primary screen (AID 1159). Also: test concentration not given here. The following applies: 45 min, higher = more signal, called active from +8 up or from −8 down.
Assay [9] concerns the target NADPH oxidase 4 (Homo sapiens) (UniProt Q9NPH5). Description: compounds shifting NOX4 Amplex Red fluorescence – cell-based, HEK293-NOX4, tetracycline-induced, NOX inhibitor project, primary screen (AID 1160). Particulars: HEK293-NOX4, Amplex Red H2O2 fluorescence, 45 min; higher = more signal, called active from +8 up or from −8 down.
Assay [10] has as its target NADPH oxidase 5 (Homo sapiens) (UniProt Q96PH1). Description: compounds shifting NOX5 Amplex Red fluorescence – cell-based, HEK293-NOX5, NOX inhibitor project, primary screen (AID 1161). Particulars: HEK293-NOX5, ionomycin, 45 min, higher = more signal.

Chain of NADPH oxidase 2 (Homo sapiens) (P04839 whole entry, looked up): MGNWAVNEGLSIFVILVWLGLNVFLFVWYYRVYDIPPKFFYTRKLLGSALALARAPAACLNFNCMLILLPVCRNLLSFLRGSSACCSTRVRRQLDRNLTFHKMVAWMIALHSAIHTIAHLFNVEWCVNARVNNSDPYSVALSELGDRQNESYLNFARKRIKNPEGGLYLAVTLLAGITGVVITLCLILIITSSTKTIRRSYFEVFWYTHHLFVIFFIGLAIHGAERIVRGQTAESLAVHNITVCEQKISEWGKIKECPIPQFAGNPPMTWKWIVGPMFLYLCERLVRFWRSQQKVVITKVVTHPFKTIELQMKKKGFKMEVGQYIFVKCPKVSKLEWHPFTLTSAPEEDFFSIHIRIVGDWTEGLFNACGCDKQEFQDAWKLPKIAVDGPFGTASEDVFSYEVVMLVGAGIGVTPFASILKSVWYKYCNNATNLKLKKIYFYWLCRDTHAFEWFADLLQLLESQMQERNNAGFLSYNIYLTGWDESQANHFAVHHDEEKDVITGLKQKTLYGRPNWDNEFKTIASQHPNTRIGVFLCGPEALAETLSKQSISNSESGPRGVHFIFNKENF
Chain of NADPH oxidase 4 (Homo sapiens) (Q9NPH5 whole entry, looked up): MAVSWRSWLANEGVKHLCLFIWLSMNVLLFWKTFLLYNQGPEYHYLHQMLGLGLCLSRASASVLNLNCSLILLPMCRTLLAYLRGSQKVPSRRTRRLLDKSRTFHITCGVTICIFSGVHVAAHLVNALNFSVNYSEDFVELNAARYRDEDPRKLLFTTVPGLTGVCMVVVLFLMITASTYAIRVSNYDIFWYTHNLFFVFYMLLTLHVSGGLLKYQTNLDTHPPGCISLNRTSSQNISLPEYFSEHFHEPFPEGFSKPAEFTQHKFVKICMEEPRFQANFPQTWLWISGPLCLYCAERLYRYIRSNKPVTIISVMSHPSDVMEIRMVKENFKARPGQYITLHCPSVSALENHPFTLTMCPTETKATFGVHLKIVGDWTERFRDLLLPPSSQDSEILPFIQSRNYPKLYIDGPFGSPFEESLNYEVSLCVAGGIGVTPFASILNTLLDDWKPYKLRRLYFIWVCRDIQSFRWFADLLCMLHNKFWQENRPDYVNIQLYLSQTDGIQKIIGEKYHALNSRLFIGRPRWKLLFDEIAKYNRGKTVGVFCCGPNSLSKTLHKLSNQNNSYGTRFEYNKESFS
Chain of NADPH oxidase 5 (Homo sapiens) (Q96PH1 whole entry, looked up): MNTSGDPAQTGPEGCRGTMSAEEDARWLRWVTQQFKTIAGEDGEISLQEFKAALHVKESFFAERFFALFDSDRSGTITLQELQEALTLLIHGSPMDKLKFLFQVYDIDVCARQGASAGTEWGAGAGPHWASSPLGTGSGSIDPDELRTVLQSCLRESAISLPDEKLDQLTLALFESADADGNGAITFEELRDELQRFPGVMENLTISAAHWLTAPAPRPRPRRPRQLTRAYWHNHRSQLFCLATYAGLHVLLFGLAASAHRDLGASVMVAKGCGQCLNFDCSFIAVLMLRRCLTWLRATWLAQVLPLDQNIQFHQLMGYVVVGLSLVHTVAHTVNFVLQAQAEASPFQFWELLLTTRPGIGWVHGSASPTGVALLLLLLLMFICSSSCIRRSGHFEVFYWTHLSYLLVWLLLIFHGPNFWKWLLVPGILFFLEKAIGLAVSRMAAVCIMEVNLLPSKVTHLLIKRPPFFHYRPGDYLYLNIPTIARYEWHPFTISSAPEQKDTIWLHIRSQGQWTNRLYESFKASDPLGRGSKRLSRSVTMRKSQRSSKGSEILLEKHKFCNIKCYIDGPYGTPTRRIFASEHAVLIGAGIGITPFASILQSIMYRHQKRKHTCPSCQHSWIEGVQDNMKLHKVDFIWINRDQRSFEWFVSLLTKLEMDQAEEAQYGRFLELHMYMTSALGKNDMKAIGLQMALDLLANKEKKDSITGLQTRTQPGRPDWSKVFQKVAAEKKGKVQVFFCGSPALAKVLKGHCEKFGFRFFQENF

For the molecule `CC(=O)NCCCC[C@@H]1NC(=O)[C@H]2C[C@@H](C(=O)O)[C@@H](c3cccc(OCCO)c3)N2C1=O`, the z-score in [1] is -0.442 (inactive); in assay [3] it was 1.15 (inactive); in [4], 0.821 (inactive); in assay [5], -1.42 (inactive); in assay [6] it was 0.253 (inactive); in assay [7], 0.435. The z-score is 0.956 (inactive) in assay [8], 0.197 (inactive) in assay [9] and -0.0358 in [10]. The same molecule came in with a composite z-score in assay [2] of 0.189.
As to `O=C1OCC=C[C@H]2OC34C=CCN(Cn5nnc6ccccc65)C(=O)[C@H]3N(CCO)C(=O)[C@@H]4[C@@H]12` (stereo not given in full), the z-score was -0.683 (inactive) in [1]; 0.813 (inactive) in assay [3]; 0.531 (inactive) in [4]; 0.268 (inactive) in assay [5]; 0.55 (inactive) in [6]; -0.376 in assay [7]. Besides, the z-score in assay [8] was 1.17 (inactive); in [9] it was 0.99 (inactive); in [10], 1.38. The composite z-score in assay [2] is -0.101.
As to `C=CCNC(=O)[C@H]1[C@@H]2C(=O)O[C@@H](c3ccccc3)[C@@H](c3ccccc3)N2[C@@H](c2ccc(O)cc2)[C@]12C(=O)Nc1ccccc12`, the z-score is 1.58 (inactive) in [1]; 2.59 (inactive) in assay [3]; 0.301 (inactive) in assay [4]; -0.458 (inactive) in assay [5]; 0.393 (inactive) in assay [6]; 0.288 in assay [7]. Moreover, the z-score in [8] was 0.0548 (inactive); in assay [9], -0.789 (inactive); in assay [10], 1.04. For the same molecule, the composite z-score in assay [2] was -0.191.
With `[N-]=[N+]=Nc1ccccc1C[C@@]1(C(=O)NCC(O)CO)N=C(c2ccc(OCCCO)cc2)O[C@@H]1c1ccccc1N=[N+]=[N-]` (stereo not given in full), the z-score in [1] is -0.193 (inactive); in [3] it was 30.3 (active); in assay [4], 29.2 (active); in assay [5] it was 0.0029 (inactive); in [6], 8.12 (active); in [7], 0.191. Further, the figures for the z-score in assay [8], in assay [9] and in [10] were -1.55 (inactive), 0.776 (inactive) and 1.85, respectively. Further, the composite z-score in assay [2] was -0.281.
Consider `CC(C)N1C(=O)[C@@]2(Cc3ccccc31)c1ccccc1C(=O)N(Cc1ccccc1)[C@H]2c1ccc(CO)cc1`, for which the z-score in [1] was 0.882 (inactive); in [3] it was 0.117 (inactive); in [4] it was 0.945 (inactive); in assay [5], 0.146 (inactive); in assay [6] it was 0.328 (inactive); in assay [7], -0.274. The z-score was -1.11 (inactive) in assay [8], -0.462 (inactive) in [9] and -0.601 in assay [10]. For the same molecule, the composite z-score in assay [2] was -0.211.
Regarding `CC[C@@H](O[Si](C#C[Si](C(C)C)(C(C)C)C(C)C)(C(C)C)C(C)C)c1cn(Cc2cccc(Cl)c2)nn1`, the z-score in assay [1] was 1.2 (inactive); in assay [3], -0.0842 (inactive); in assay [4], 0.523 (inactive); in assay [5], -0.559 (inactive); in assay [6], 0.0622 (inactive); in assay [7], -0.559. Moreover, the z-score in [8] was -0.16 (inactive); in [9], -0.839 (inactive); in [10], -1.62. In addition, the composite z-score in assay [2] was 0.106.
With `COc1cc(CO)cc(I)c1O[C@H]1C=C(C(=O)NCCO)C[C@@H](N(CCN2CCOCC2)C(=O)C2CCCO2)[C@@H]1O` (stereo not given in full), the z-score was 2.39 (inactive) in assay [1]; 0.961 (inactive) in assay [3]; -0.339 (inactive) in [4]; 0.483 (inactive) in [5]; 0.108 (inactive) in [6]; 0.545 in [7]. Besides, the z-score was -0.842 (inactive) in assay [8], 0.225 (inactive) in assay [9] and 0.235 in assay [10]. In addition, the composite z-score in [2] is -0.245.
With `C=CC[C@H](O)c1ccc(O)c(F)c1`, the z-score in [1] was -0.421 (inactive); in [3] it was 0.307 (inactive); in assay [4] it was 0.131 (inactive); in assay [5], -0.304 (inactive); in assay [6] it was 0.255 (inactive); in assay [7], -0.165. Moreover, the z-score in [8] is -1.32 (inactive); in assay [9], -0.305 (inactive); in assay [10], 0.113. In assay [2], the composite z-score is -0.555.
Regarding `C[C@]12C(=O)N(CCO)[C@@H]3C(=O)N(c4ccc(Cl)cc4)CC=CC31O[C@@H]1/C=C\CCCOC(=O)C12` (stereo not given in full), the z-score in assay [1] is -0.295 (inactive); in assay [3], 0.505 (inactive); in assay [4], 0.176 (inactive); in assay [5] it was 0.228 (inactive); in assay [6], 0.359 (inactive); in assay [7], -0.362. Further, the z-score in [8] is 1.96 (inactive); in [9], -0.22 (inactive); in assay [10] it was 2.65. In assay [2], this molecule yielded a composite z-score of 0.161.
For the molecule `C=C(C(=O)CC[C@@H](OC(=O)c1ccccc1-c1ccccc1C(=O)O)c1cccc(OCCO)c1)C(C)C`, the z-score in assay [1] was 0.272 (inactive); in [3], 4.83 (inactive); in assay [4], 0.407 (inactive); in assay [5], 0.51 (inactive); in assay [6], 0.233 (inactive); in assay [7], -0.205. The z-score in assay [8] was 3.11 (inactive); in [9], 1.06 (inactive); in [10] it was -0.442. Further, the composite z-score in [2] was found to be 0.262.
For the molecule `CCCCN1CC=CC23O[C@@H]4C=CCCOC(=O)C4[C@H]2C(=O)N(CCO)[C@@H]3C1=O` (stereo not given in full), the z-score in assay [1] was 0.634 (inactive); in assay [3], 0.506 (inactive); in assay [4], 0.303 (inactive); in [5], 1.21 (inactive); in assay [6], 0.211 (inactive); in [7], -0.357. Moreover, the z-score in assay [8] is 1.09 (inactive); in [9] it was 0.519 (inactive); in assay [10] it was 0.432. For the same molecule, the composite z-score in [2] was -0.239.
Take `CCOC(=O)C=C1C[C@@H](c2cccc([N+](=O)[O-])c2)O[C@@H](c2cccc([N+](=O)[O-])c2)O1`: the z-score in assay [1] was -0.546 (inactive); in [3], 1.65 (inactive); in assay [4], 1.11 (inactive); in assay [5], -0.481 (inactive); in assay [6], 0.66 (inactive); in assay [7], -0.125. Also, the z-score is 0.325 (inactive) in assay [8], 0.481 (inactive) in [9] and 1.28 in [10]. In addition, the composite z-score in [2] turned out to be 1.21.
As for `COC(=O)[C@@]1(Cc2ccc(F)cc2)[C@H]2c3cc(C(=O)N(C)C)n(Cc4ccsc4Br)c3C[C@H]2CN1C(=O)c1ccccc1`, the z-score was -1.62 (inactive) in assay [1]; 3.86 (inactive) in assay [3]; 0.413 (inactive) in assay [4]; 0.952 (inactive) in [5]; 0.765 (inactive) in assay [6]; -0.155 in assay [7]. Besides, the z-score is -2.09 (inactive) in assay [8], -5.46 (inactive) in assay [9] and -2.35 in assay [10]. The molecule also gave a composite z-score in [2] of 1.06.

The values above are taken from PubChem BioAssay.
